PubChem BioAssay AID588855 (National Center for Advancing Translational Sciences (NCATS), 2011)
About 5,000 (1.2%) of roughly 410,000 compounds were called active. Not shown: some 13% with an inconclusive outcome. Calls follow the shape of the dose curve; as a rule, active = well fitted inhibition curve with a large enough effect; inconclusive = small, poorly fitted or top-dose-only effect; inactive = no such curve, though single readings can be large or run the other way. Shown is part of a subset that was picked to be rich in actives. A call without a number means that no potency is given here.

Test: qHTS for Inhibitors of TGF-b; also: nearly all actives have a fitted effect of over 65% in size
Details: HepG2 CAGA-GFP TGF-b/SMAD3 reporter, GFP fluorescence, 18 h, TGF-beta stimulated, 500 pg/mL final; series mostly up to 46.1 µM
Procedure, shortened: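 Inhibition was scored as loss of TGF-beta-induced (500 pg/mL final, 18 hours, 37 degrees C) GFP in HEPG2 cells carrying a CAGA-GFP reporter, in DMEM with 1% FBS. Well GFP was summed per cell; Activity was normalised to unstimulated and stimulated DMSO wells, then concentration-response fitting.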
Potency is read from the fitted curve at half-maximal effect.

SMILES	Potency
Cc1nc(SCC(=O)Nc2ccc(C(=O)O)cc2)n[nH]1	inactive
O=C(Cc1ccccc1)NNC(=O)C1CCN(c2ncccn2)CC1	inactive
COc1cc(OC)c(OC)cc1/C=C1\C=Cc2ccccc21	inactive
CCNC(=S)N1CCN(c2ncccn2)CC1	inactive
CCCN(CCC)CCCNC(=O)Cn1ncc2c3ccccc3n(Cc3ccccc3)c2c1=O	inactive
COc1ccc(OC)c(C2C3=C(N=c4s/c(=C\c5cccc(O)c5)c(=O)n42)c2ccccc2CC3)c1 (stereo unspecified)	15.8 µM (active)
CCOC(=O)C1CCN(C(=O)CSc2c3c(nc4ccc(Cl)cc24)CCCC3)CC1	15.8 µM (active)
Fc1cccc(Cc2c(-c3ccc(Cl)cc3)nc3ccc(Cl)cn23)c1	inactive
CCCOc1ccc(C(=O)C(CCC(CNCC)C(=O)c2ccc(OCCC)cc2)CNCC)cc1 (stereo unspecified)	3.16 µM (active)
O=C(Cn1nc(Cc2cccnc2)c2ccccc2c1=O)NCC1COc2ccccc2O1 (stereo unspecified)	inactive
Cc1ccc(NC(=O)C2CCCN2S(=O)(=O)c2cccc3cccnc23)c(C)c1 (stereo unspecified)	inactive
Cc1cccc(CSc2nc3ccncc3n2Cc2ccc(C(=O)O)cc2)c1	inactive
Cc1cc(C)c(/C=C/c2onc(C)c2S(=O)(=O)N2CCC(C(=O)Nc3ccc(Cl)cc3C)CC2)c(C)c1	inactive
Cc1cc(C)cc(NC(=O)CSc2oc(-c3ccccc3)nc2S(=O)(=O)c2ccc(Cl)cc2)c1	inactive
COc1ccc2oc(=O)c(-c3cn4c(n3)sc3cc(OC)ccc34)cc2c1	inactive
COc1cccc2sc(N(CCCN(C)C)C(=O)CCS(=O)(=O)c3ccccc3)nc12	1.12 µM (active)
COc1ccc(-c2cnc(SCCNC(=O)c3ccc4c(c3)OCO4)[nH]2)cc1	inactive
O=C(c1ccccc1F)N1CCC(c2nc3c(nnn3Cc3cccc(F)c3)c(=O)[nH]2)CC1	inactive
COc1ccc(Nc2ncc(C(=O)Nc3cc(C)ccc3OC)c3ccccc23)cc1	inactive
Cc1ccc(NC(=O)c2nc(S(=O)(=O)Cc3cccc(C)c3)ncc2Cl)cc1	3.16 µM (active)
Cc1ccc(CNC(=O)C2CCCN(S(C)(=O)=O)C2)cc1 (stereo unspecified)	inactive
Cc1ccc(-c2cn3c(n2)sc2cc(C(=O)NCc4cccs4)ccc23)c(C)c1	inactive
C[C@@]12C(=O)N(c3cccc(Br)c3)C(=O)N1[C@H](c1ccc(Cl)cc1)[C@@H]1C(=O)N(C3CCCCC3)C(=O)[C@@H]12	11.2 µM (active)
CC(=O)c1ccc(NC(=O)CSc2c(C(C)C)cnc3c2c(=O)n(C)c(=O)n3C)cc1	inactive
CCCOc1ccc(-c2cccc(NS(=O)(=O)c3ccccc3)c2)nn1	10 µM (active)
CN1c2ccc(Cl)cc2-c2nc(SCC(=O)Nc3cc(F)ccc3F)ncc2S1(=O)=O	inactive

SMILES	Potency
O=C(Nc1cccc2cccnc12)c1cccc2c(Br)cccc12	inactive
CNc1ccc(-c2nc(-c3ccco3)no2)cc1[N+](=O)[O-]	inactive
CN(Cc1ccccc1)S(=O)(=O)c1nnc(NC(=O)c2ccccc2F)s1	inactive
COc1ccc(CCNc2ncnc3onc(-c4ccc(Cl)cc4)c23)c(OC)c1	inactive
Cc1cccc(NC(=O)C2CCN(S(=O)(=O)c3cccc4cccnc34)CC2)c1	inactive
Oc1c(CN2CCCC2)cc(COCc2ccccc2)c2cccnc12	4.47 µM (active)
CN(C)c1nc(=Nc2cccc(Cl)c2)ss1	0.282 µM (active)
OC(Cc1ccc2ccccc2n1)c1ccc(Cl)c(Cl)c1 (stereo unspecified)	inactive
CC1CC(C)CN(c2oc(-c3ccc(OCc4ccc(Cl)cc4)cc3)nc2C#N)C1 (stereo unspecified)	inactive
CC(Sc1oc(-c2ccco2)nc1S(=O)(=O)c1ccc(Br)cc1)c1ccccc1 (stereo unspecified)	inactive
Cc1ccc2sc(N(Cc3cccnc3)C(=O)C3COc4ccccc4O3)nc2c1C (stereo unspecified)	inactive
c1ccc(C2CNCc3c2ccc2ccccc32)cc1 (stereo unspecified)	12.6 µM (active)
CCOC(=O)c1ccc2c(c1)N(Cc1cccc(OC)c1)C(=O)c1ccccc1S2(=O)=O	inactive
COc1ccc(OCCn2cc(C(=O)C3CCCCC3)c3ccccc32)cc1	inactive
CCOC(=O)c1ccc(NC(=O)CNC(=O)c2ccco2)cc1	inactive
Fc1ccc2[nH]c3c(N4CCN(Cc5ccc6c(c5)OCO6)CC4)ncnc3c2c1	17.8 µM (active)
COc1cccc2sc(N(CCCN(C)C)C(=O)C(c3ccccc3)c3ccccc3)nc12	12.6 µM (active)
COc1ccc(CCNC(=O)CCCCn2c(=O)c3ccccc3n(Cc3ccccc3)c2=O)cc1OC	inactive
CCN1CCc2nc3sc(C(=O)Nc4ccccc4OC(F)(F)F)c(N)c3cc2C1	inactive
Cc1ccc(S(=O)(=O)c2nnn3c2nc(N2CCN(c4ccccc4F)CC2)c2cc(Cl)ccc23)cc1C	inactive
CCCCS(=O)(=O)c1oc(-c2cccs2)nc1S(=O)(=O)c1ccccc1	3.16 µM (active)
COc1ccc(NC(=O)N(C)C[C@H]2Oc3ccc(NC(=O)C4CC4)cc3C(=O)N([C@H](C)CO)C[C@@H]2C)cc1	inactive
COc1ccc(-c2csc(NC3OC(=O)c4ccccc43)n2)cc1 (stereo unspecified)	10 µM (active)
O=C(c1ccc2c(c1)N(Cc1ccccc1F)C(=O)c1ccccc1S2(=O)=O)N1CCOCC1	inactive
COc1ccc(C(=O)COC(=O)c2ccc([N+](=O)[O-])s2)cc1OC	inactive
CCCCOc1ccc(C(=O)N2CC(=O)Nc3ccc(Br)cc3C2c2ccc(F)cc2)cc1 (stereo unspecified)	inactive

SMILES	Potency
O=C(C1CC1)N1CCc2cc(Br)cc(S(=O)(=O)N3CCN(c4ccccc4F)CC3)c21	inactive
COc1ccc(C2C(=O)N(C3CCCCC3)CC(=O)N2Cc2ccccc2Cl)cc1OC (stereo unspecified)	inactive
Cc1nc(-c2ccccc2)sc1C(=O)/C=C/c1ccccc1	10 µM (active)
COc1cccc(CNC(=O)c2cc(=O)[nH]c3ccc(S(=O)(=O)N4CCCCC4)cc23)c1	inactive
Cc1ccc(Cn2c(CNC(=O)Cc3cccc(C)c3)nc3cccnc32)cc1	inactive
CCCn1c(=N)c(C(=O)NCc2ccccc2)cc2c(=O)n3cccc(C)c3nc21	inactive
Cc1ccccc1CSc1nc2c([nH]c3ccccc32)c(=O)n1C	inactive
CN1CCN(CCCCOc2cccc3ccccc23)CC1	inactive
COCCN(CCOC)S(=O)(=O)c1ccc(C(=O)Nc2nc3c(s2)CCc2ccccc2-3)cc1	inactive
Cc1nnc(SCC(=O)NCc2ccccc2Cl)c2nn(-c3ccccc3)c(C)c12	inactive
Cc1cccc(-c2nnc(SC(C)C(=O)Nc3ccccc3)n2C)c1 (stereo unspecified)	inactive
CCN(C(=O)Cn1cnc2sc(C)c(S(=O)(=O)N3CCN(c4ncccn4)CC3)c2c1=O)c1ccccc1F	inactive
Cc1ccc(-c2nnc3ccc(SCC(N)=O)nn23)cc1	inactive
CCN(CC)C(=O)[C@H]1CC(CC(=O)NCc2ccco2)C(=O)N2CCc3c([nH]c4ccccc34)[C@]12C (stereo partly specified)	inactive
CCOC(=O)Cn1c(=O)n(C2CCCCC2)c2nc(-c3cccc(OC)c3)nc(C(N)=O)c21	inactive
CCOc1ccc(NC(=O)CN(Cc2ccccc2)S(=O)(=O)c2ccc(Cl)cc2)cc1	inactive
CCN(C(=O)CN1C(=O)/C(=C/c2ccc(F)cc2)SC1=S)C1CCS(=O)(=O)C1 (stereo unspecified)	inactive
Cc1csc2nc(COC(=O)c3ccc(NC(=O)COc4ccccc4F)cc3)cc(=O)n12	inactive
Cc1ccc(Nc2nc(-c3ccc(O)cc3O)cs2)nc1	12.6 µM (active)
CC(C)CC(=O)Nc1nnc(S(=O)(=O)N(C)c2ccc(Cl)cc2)s1	inactive
COc1ccc(Cl)cc1NC(=O)c1sc2nc3c(cc2c1N)CN(C)CC3	inactive
OC[C@@H]1O[C@H](n2cnc3c(SCc4ccccc4)ncnc32)[C@H](O)[C@H]1O	inactive
O=CNc1cc(-c2ccc(C(=O)N3CCOCC3)cc2)cn2c(-c3ccc(F)cc3)cnc12	inactive
O=C(Nc1ccc2nc(SCCOc3ccccc3Cl)sc2c1)c1ccco1	inactive
CCOC(=O)c1c(S(=O)(=O)NCC(=O)Nc2ccc(Cl)c(C(F)(F)F)c2)c(C)n(C)c1C	11.2 µM (active)
Cc1onc(-c2c(F)cccc2Cl)c1C(=O)N(C)CC(=O)Nc1cccc(F)c1	inactive

SMILES	Potency
CCc1ccc(NC(=O)Nc2ccncc2)cc1	inactive
Fc1ccc(Nc2nc(SCc3ccccc3Cl)nc3ccccc23)cc1	17.8 µM (active)
CC(OC(=O)/C=C/c1ccccc1)C(=O)NC1CCCCC1C (stereo unspecified)	inactive
COC(=O)COc1cccc2c(=O)n(CC(=O)NCc3ccccc3)ccc12	8.91 µM (active)
C/C(=N\Nc1ccc(Cl)nn1)c1ccccc1O	1.26 µM (active)
COc1ccc(C2=CC(c3ccccc3Cl)n3nc(-c4ccc(Cl)cc4)nc3N2)cc1 (stereo unspecified)	inactive
O=C(CSc1nc(Nc2ccc(F)c(F)c2)c2ccccc2n1)c1ccc(Cl)cc1	inactive
CCN(C(=O)COc1ccc(C(=O)c2ccccc2)cc1)c1ccccc1	inactive
COc1cccc(-c2cnc(C(O)c3ccccc3OC)[nH]2)c1 (stereo unspecified)	inactive
CCOc1ccc(S(=O)(=O)c2cn(Cc3ccccc3)c3ccc(OCC)cc3c2=O)cc1	inactive
CCCCNC(=O)C1CCCN(c2nnc(C)c3c(C)n(-c4ccc(Cl)cc4)nc23)C1 (stereo unspecified)	inactive
O=C(COc1ccc(Br)cc1F)NC1CCN(Cc2ccccc2)CC1	inactive
CC1=NNC(=O)C1CCC(=O)N/N=C(\C)c1ccc(Cl)cc1 (stereo unspecified)	inactive
COc1ccc(C(F)(F)F)cc1NC(=O)c1sc2nc(-c3cccs3)ccc2c1N	inactive
CC(=O)Nc1cc(C(=O)NCc2ccc(F)cc2Cl)ccc1Sc1ccc(Cl)cc1	inactive
Cc1nc2nc(SCC(=O)NC3CCC(C)CC3)nn2c(C)c1Cc1ccccc1Cl (stereo unspecified)	inactive
OCC(O)C(O)C(O)C(O)C=Nc1ccc(/C=C/c2ccnc3ccccc23)cc1 (stereo unspecified)	inactive
COc1cc(Br)cc2cc(S(=O)(=O)c3ccccc3)c(=O)oc12	inactive
COc1ccccc1Oc1ccc(S(=O)(=O)Nc2cccnc2)cc1	inactive
C[C@@H]1C(c2ccc(F)cc2)=NN(c2ccc(Br)cc2)[C@H]1C(=O)N1CCOC1=O	14.1 µM (active)
Cc1c(Cl)cccc1NC(=O)CCS(=O)(=O)c1ccc2c(c1)oc(=O)n2C	inactive
O=C(NCCCO)C(=O)Nc1c2c(nn1-c1ccc(F)cc1)CSC2	inactive
C=C1C=C(C(F)F)n2ncc(C(=O)NCCc3ccccc3OC)c2N1	inactive
